Bioassay records: PubChem BioAssay, National Center for Advancing Translational Sciences (NCATS)
In the library only some 3.2% were active in any assay of this set; here they are far more common.
Tau fibril FP: blocks human tau fibril formation measured by polarization; Potency, µM (titrated, usually from 57.7 µM), for the others: at the top dose activity, negative = inhibition, most hits filed as inhibitors; AID 1468; 280,000 tested, 0.39% active; P10636; K18 P301L tau heparin fibrillization, Alexa594 FP, 6 h; also: nearly all actives have a fitted effect of over 55% in size
Target sequence (P10636 561-689 P618L limits assumed): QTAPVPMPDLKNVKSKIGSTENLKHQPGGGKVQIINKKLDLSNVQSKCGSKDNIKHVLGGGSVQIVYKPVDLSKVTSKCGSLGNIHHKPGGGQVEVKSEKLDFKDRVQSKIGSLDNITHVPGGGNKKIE
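Read-out: fluorescence polarization of Alexa 594-labeled tau (0.24 uM), 555 nm excitation, 632 nm emission. Mixtures held 15 uM unlabeled K18 P301L, compound and 20 uM heparin, pH 7 acetate buffer, incubated 6 hr at 37 C.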
GoLoco inh red: inhibitors of human Gai1-RGS12 GoLoco interaction (red fluorophore); P63096; Gai1:RGS12 GoLoco peptide FP, rhodamine, 10 min; Potency, µM (highest dose often 61.6 µM), for the others: top-dose activity, negative = inhibition, most hits filed as inhibitors; 230,000 tested, 0.44% active; active = well fitted inhibition curve with a large enough effect, not every such curve was filed as active; inactive = no such curve, though single readings can be large or run the other way; also: nearly all actives have a fitted effect of over 30% in size
TRb SRC2 PPI: inhibitors of human thyroid hormone receptor beta-SRC2 interaction | P10828 | TRbeta-SRC2 peptide binding, fluorescence polarization; receptor liganded with 1 µM T3 | Potency, µM (titrated, usually from 106 µM), for inactives: at the top dose activity change, negative = inhibition, usual class: inhibitors | 280,000 tested, 0.065% active | AID 1469;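 also: plate controls were bound peptide for no effect and peptide without receptor for full effect; nearly all actives have a fitted effect of over 50% in size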
Target sequence (P10828 whole entry, looked up): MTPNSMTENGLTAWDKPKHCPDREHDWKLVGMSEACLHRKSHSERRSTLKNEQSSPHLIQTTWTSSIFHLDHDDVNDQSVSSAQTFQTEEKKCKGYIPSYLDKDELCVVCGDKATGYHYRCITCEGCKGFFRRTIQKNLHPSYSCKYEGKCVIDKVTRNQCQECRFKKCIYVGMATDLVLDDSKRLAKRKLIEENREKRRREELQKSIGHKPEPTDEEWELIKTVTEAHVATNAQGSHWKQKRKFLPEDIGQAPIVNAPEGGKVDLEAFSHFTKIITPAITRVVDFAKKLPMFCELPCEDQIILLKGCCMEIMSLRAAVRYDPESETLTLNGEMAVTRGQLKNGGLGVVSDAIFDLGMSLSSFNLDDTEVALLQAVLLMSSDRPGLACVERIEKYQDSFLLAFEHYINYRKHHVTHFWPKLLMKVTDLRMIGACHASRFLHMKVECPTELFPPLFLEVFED
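TRb LBD 0.6 uM + Texas Red SRC2 peptide 20 nM, 1 uM T3, Tris buffer w/ 5% DMSO; compound pinned, 5 h RT; FP read ex 555/em 632; normalized to unbound and bound controls.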
Tau fluor cs: counter-screen for tau fibril formation inhibitors | tau K18 P301L Alexa594 fluorescence, heparin fibrillization | Potency, µM (doses to about 57.7 µM), without a hit: at the highest dose activity change, negative = decrease | 280,000 tested, 0.93% active | AID 1463; also: nearly all actives have a fitted effect of over 55% in size
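Human tau K18 P301L (15 uM unlabeled, 0.24 uM Alexa 594-labeled) in 100 mM sodium acetate pH 7 with 20 uM heparin, 6 hr at 37 C. ThT 30 uM added, 1 hr ambient; Alexa 594 FP and total fluorescence read at 555/632 nm.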
TR SRC2 fluor cs: Texas Red fluorescence interference in TRb-SRC2 counter-screen | Potency, µM (top dose mostly 106 µM), for the others: at the highest dose fluorescence change, negative = quenching | TRb/SRC2 Texas Red total fluorescence interference | 280,000 tested, 0.29% active; active = well fitted curve in either direction with a large enough effect; inconclusive = small, poorly fitted or top-dose-only effect
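Human TRβ ligand-binding domain (0.6 uM) and Texas Red SRC2 peptide (20 nM) in Tris buffer with 1 uM T3 and 5% DMSO were incubated with pinned compound for 5 hr at ambient temperature. Total fluorescence was computed as S + 2P (555/632 nm).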
Tau fibril ThT: inhibitors of human tau fibril formation, thioflavin T binding; recombinant tau K18 P301L, heparin-induced fibrillization, ThT fluorescence; Potency, µM (titrated, usually from 57.4 µM), for the others: at the top dose activity, negative = inhibition, usual class: inhibitors; 270,000 tested, 2.1% active; AID 1460; also: nearly all actives have a fitted effect of over 55% in size
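Using a mix of unlabeled (15 uM) and Alexa 594-labeled (0.24 uM) tau K18 P301L, heparin-triggered fibrillization over 6 hr at 37 C was scored by ThT fluorescence.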
* = called active by the depositor; [ ] = dose if it differs, or a comment. Unless noted, calls follow the shape of the dose curve; as a rule, active = well fitted curve in the direction sought with a large enough effect; inconclusive = small, poorly fitted or top-dose-only effect, or another doubt; inactive = no such curve, though single readings can be large; an effect the other way counts as inactive or inconclusive. Unless noted, % is scaled to controls: 0 for no effect and ±100 for the full control effect; potency is read from the fitted curve at half-maximal effect.

What do the screens show for `CCOc1ccc(C(=O)c2ccc(OC)c(O)c2O)cc1`?
Tau fibril FP: inconclusive; GoLoco inh red: 5%; TRb SRC2 PPI: 2%; Tau fluor cs: inconclusive; TR SRC2 fluor cs: -1%; Tau fibril ThT: 16µM*

How did CCCc1ccc(O)c(N=Cc2cc(Br)cc(OCC)c2O)c1 do in these assays?
Tau fibril FP: -11%; GoLoco inh red: 168%; TRb SRC2 PPI: -3%; Tau fluor cs: -23%; TR SRC2 fluor cs: 0%; Tau fibril ThT: 14µM*

Results for CC(=O)Nc1ccc2cc3ccc(NC(C)=O)cc3nc2c1 ?
Tau fibril FP: 0%; GoLoco inh red: 3%; TRb SRC2 PPI: -4%; Tau fluor cs: inconclusive; TR SRC2 fluor cs: -11%; Tau fibril ThT: 7.9µM*

What do the screens show for `O=c1cc(-c2ccccc2)[nH]c2ccccc12`?
Tau fibril FP: -5%; GoLoco inh red: 6%; TRb SRC2 PPI: -2%; Tau fluor cs: -7%; TR SRC2 fluor cs: -1%; Tau fibril ThT: -10%

Results for COc1cc(/C=C2\SC(=S)N(Nc3ccccc3)C2=O)ccc1O ?
Tau fibril FP: 11%; GoLoco inh red: 331%; TRb SRC2 PPI: 1%; Tau fluor cs: 28µM*[quencher]; TR SRC2 fluor cs: 1%; Tau fibril ThT: 11µM*

Results for COc1ccc(NC(=O)CSc2nc3c(c(-c4cccs4)c2C#N)CN(C)CC3)cc1OC ?
Tau fibril FP: inconclusive; GoLoco inh red: 4%; TRb SRC2 PPI: -1%; Tau fluor cs: 25µM*[quencher]; TR SRC2 fluor cs: -3%; Tau fibril ThT: 25µM*

What do the screens show for `Cc1ccccc1Nc1c(-c2c[nH]c3ccccc23)nc2ccc(Cl)cn12`?
Tau fibril FP: inconclusive; TRb SRC2 PPI: 3%; Tau fluor cs: inconclusive; TR SRC2 fluor cs: -3%; Tau fibril ThT: -17%

What do the screens show for `CCCCOC(=O)c1cccc(NC(=O)/C=C/c2ccccc2Cl)c1`?
Tau fibril FP: 10µM*; TRb SRC2 PPI: -8%; Tau fluor cs: inconclusive; TR SRC2 fluor cs: -15%; Tau fibril ThT: 7%

Results for COC(=O)CCSCCC(=O)OC ?
TRb SRC2 PPI: -2%[201 µM]; TR SRC2 fluor cs: 3%[201 µM]

How did O=[N+]([O-])c1ccc(N=Cc2sc3ccccc3c2O)cc1 do in these assays?
Tau fibril FP: 8%; GoLoco inh red: 9%; TRb SRC2 PPI: 18%; Tau fluor cs: -19%; TR SRC2 fluor cs: 7%; Tau fibril ThT: 0.71µM*

What do the screens show for `CC(C)(C)c1ccc(C(=O)NC(=S)Nc2ccc(N3CCOCC3)cc2)cc1`?
Tau fibril FP: 2%; GoLoco inh red: 10%; TRb SRC2 PPI: -13%; Tau fluor cs: -24%; TR SRC2 fluor cs: 2%; Tau fibril ThT: inconclusive

How did CC(C)(C)OC(=O)N[C@@H](Cc1ccccc1)c1nnc(S(=O)(=O)Cc2ccccc2)o1 do in these assays?
Tau fibril FP: -9%; GoLoco inh red: 18µM*; TRb SRC2 PPI: -10%; Tau fluor cs: 3%; TR SRC2 fluor cs: -3%; Tau fibril ThT: -4%

What do the screens show for `CCOC(=O)N1C(C)CN(/[N+]([O-])=N/Oc2ccc([N+](=O)[O-])cc2[N+](=O)[O-])CC1C` (stereo unspecified)?
TRb SRC2 PPI: -5%; TR SRC2 fluor cs: -4%

What do the screens show for `NS(=O)(=O)c1ccc(N/N=C/c2cn(-c3ccccc3)nc2-c2ccccc2)c([N+](=O)[O-])c1`?
Tau fibril FP: 4%; GoLoco inh red: 15%; TRb SRC2 PPI: 5%; Tau fluor cs: 18µM*[quencher]; TR SRC2 fluor cs: 3%; Tau fibril ThT: 16µM*

What do the screens show for `COc1ccc(NC(=O)Cn2nc(SC)c(S(=O)(=O)c3ccc(C)cc3)c2N)cc1OC`?
Tau fibril FP: -13%; TRb SRC2 PPI: -6%; Tau fluor cs: -28%; TR SRC2 fluor cs: -2%; Tau fibril ThT: -4%

Results for NS(=O)(=O)c1ccc(N/N=C/c2ccccn2)c([N+](=O)[O-])c1 ?
Tau fibril FP: 10%; GoLoco inh red: 0%; TRb SRC2 PPI: -5%; Tau fluor cs: 1%; TR SRC2 fluor cs: -4%; Tau fibril ThT: inconclusive

Results for O=CN/C=C/c1cc(F)cc(F)c1F ?
Tau fibril FP: -3%; GoLoco inh red: -2%; TRb SRC2 PPI: 5%; Tau fluor cs: -2%; TR SRC2 fluor cs: 1%; Tau fibril ThT: -1%

What do the screens show for `Nc1[nH]n(-c2ccccc2)c(=O)c1N=Nc1ccc2ncsc2c1`?
Tau fibril FP: inconclusive; GoLoco inh red: -16%; TRb SRC2 PPI: 2%; Tau fluor cs: 5µM*[quencher]; TR SRC2 fluor cs: -16%; Tau fibril ThT: 2.2µM*

Results for CC(=O)Nc1ccc(Nc2ncnc(N)c2[N+](=O)[O-])cc1 ?
Tau fibril FP: -2%; GoLoco inh red: 22%; TRb SRC2 PPI: 5%; Tau fluor cs: 11%; TR SRC2 fluor cs: 1%; Tau fibril ThT: -9%

How did N/C(=N\O)c1cn([C@@H]2O[C@@H](CO)[C@H](O)[C@@H]2O)c2ncnc(NO)c12 do in these assays?
GoLoco inh red: 4%[14.2 µM]

What do the screens show for `O=C1C[C@H](c2ccc3ccccc3c2)N1S(=O)(=O)c1ccccc1[N+](=O)[O-]`?
TRb SRC2 PPI: 0%; TR SRC2 fluor cs: -1%

Results for O=C1CCN(CCc2ccccc2)CCN1C(CSc1ccc(Br)cc1)Cc1ccccc1 (stereo unspecified) ?
TRb SRC2 PPI: 0%; TR SRC2 fluor cs: 0%

Results for OCc1ccccc1N=c1ssnc1Cl ?
Tau fibril FP: inconclusive; GoLoco inh red: -4%; TRb SRC2 PPI: -5%; Tau fluor cs: inconclusive; TR SRC2 fluor cs: 2%; Tau fibril ThT: 35µM*

Results for NC(=Nc1ccc(Cl)cc1)c1ccccc1 ?
Tau fibril FP: -1%; GoLoco inh red: -3%; TRb SRC2 PPI: 4%; Tau fluor cs: 3%; TR SRC2 fluor cs: -2%; Tau fibril ThT: 3%

Results for CN1/C(=C\C(=O)Nc2ccc(Br)cc2)C(C)(C)c2ccccc21 ?
Tau fibril FP: 4%; GoLoco inh red: -4%; TRb SRC2 PPI: -4%; Tau fluor cs: 7.1µM*[quencher]; TR SRC2 fluor cs: -5%; Tau fibril ThT: inconclusive

Results for CCN(CC)S(=O)(=O)c1cc([N+](=O)[O-])ccc1NNC(=O)Nc1ccc(Cl)c(Cl)c1 ?
Tau fibril FP: inconclusive; GoLoco inh red: -7%; TRb SRC2 PPI: -21%; Tau fluor cs: 7.1µM*[quencher]; TR SRC2 fluor cs: 0%; Tau fibril ThT: -22%

How did CCCCCCCCCCCCCC(=O)OC do in these assays?
TRb SRC2 PPI: -4%[201 µM]; TR SRC2 fluor cs: 2%[201 µM]
